High-throughput results: PubChem, National Center for Advancing Translational Sciences (NCATS)
Hits are enriched below; roughly 11% of the tested compounds scored in any of these assays.
HPGD block = HPGD (human) dehydrogenase inhibition. Potency, µM, for inactives: top-dose activity change, negative = inhibition, most hits filed as inhibitors. purified HPGD, NADH fluorescence kinetic, PGE2 substrate. P15428. 150,000 compounds, 4.3% hits; active means well fitted inhibition curve with a large enough effect, not every such curve was filed as active; inconclusive means small, poorly fitted or top-dose-only effect, or another doubt; inactive means no such curve, though single readings can be large or run the other way; further: potency means the concentration at half of the fitted maximal effect; on the % scale 0 is the no-effect control and ±100 the full control effect
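NADH formation kinetics: reaction with 30 uM PGE2 and 1 mM NAD+ (final), 20 nM enzyme, Tris-HCl pH 8 with Tween 20, after 15 min compound preincubation at room temperature. Fluorescence change, last versus first of five reads.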
HTT cytoprotect = protects HTT-Q103 PC12 cells, measured by ATP; PC12 HTT-Q103 induced, cytoprotection, ATP luminescence, 40 h; Potency, µM (titrated, usually from 56.4 µM), without a hit: cytoprotection (ATP increase), usual class: activators; 230,000 compounds, 0.14% hits; AID 1471; further: potency means the concentration at half of the fitted maximal effect; % of control where 0% means no effect; nearly all actives have a fitted effect of over 45% in size
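PC12 cells stably carrying ecdysone-inducible Htt exon 1 (Q103)–GFP were induced with 100 nM tebufenozide (final) alongside library compounds in a dose series. Cytoprotection was scored as retained ATP by ATPlite luminescence.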
CBFb-RUNX1 inh = blocks binding between human CBF-beta and RUNX1 | Q01196+Q13951 | AlphaScreen CBFb-His/RUNX1-biotin binding, biochemical | Potency, µM (titrated, usually from 59.8 µM), inactives show top-dose activity, negative = inhibition, usual class: inhibitors | 230,000 tested, under 10 active | AID 1477; further: % of control where 0% means no effect
Target sequence (Q01196 whole entry, looked up): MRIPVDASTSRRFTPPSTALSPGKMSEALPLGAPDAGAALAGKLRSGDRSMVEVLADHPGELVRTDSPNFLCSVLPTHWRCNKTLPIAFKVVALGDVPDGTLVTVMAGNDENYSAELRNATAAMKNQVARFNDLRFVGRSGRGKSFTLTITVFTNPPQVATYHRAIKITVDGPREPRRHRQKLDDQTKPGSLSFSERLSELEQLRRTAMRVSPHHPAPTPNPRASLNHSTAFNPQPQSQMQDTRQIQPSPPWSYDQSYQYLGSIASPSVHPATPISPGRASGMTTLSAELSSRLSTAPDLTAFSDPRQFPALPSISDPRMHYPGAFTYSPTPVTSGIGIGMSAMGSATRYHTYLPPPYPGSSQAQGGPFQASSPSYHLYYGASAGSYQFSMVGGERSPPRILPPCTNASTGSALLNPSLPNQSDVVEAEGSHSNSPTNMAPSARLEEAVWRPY
Target sequence (Q13951 whole entry, looked up): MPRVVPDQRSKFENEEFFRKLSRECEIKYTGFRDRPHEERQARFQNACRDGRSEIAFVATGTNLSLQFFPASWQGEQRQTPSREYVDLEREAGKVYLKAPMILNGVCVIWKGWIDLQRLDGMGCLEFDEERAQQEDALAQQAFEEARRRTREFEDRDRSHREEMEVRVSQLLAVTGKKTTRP
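Inhibition was taken as any reduction in AlphaScreen signal from the CBF-beta–RUNX1 pair (His and biotin tags, 30 nM each), measured after compound (15 min) and bead (90 min) incubations at room temperature.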
ALDH1A1 block = inhibitors of human aldehyde dehydrogenase 1A1 | Purified ALDH1A1, NADH fluorescence, propionaldehyde substrate | 220,000 compounds, 7.3% hits | Potency, µM (doses to about 75.3 µM), for the others: at the highest dose activity, negative = inhibition, most hits filed as inhibitors | AID 1030 | P00352; active means well fitted inhibition curve with a large enough effect, not every such curve was filed as active; inconclusive means small, poorly fitted or top-dose-only effect, or another doubt; inactive means no such curve, though single readings can be large or run the other way;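 further: potency means the concentration at half of the fitted maximal effect; plate controls were no enzyme wells and a reference inhibitor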
PNC assembly inh = inhibitors of perinucleolar compartment assembly; 140,000 compounds, 3.1% hits; activity change (PNC), negative = inhibition, % at 10 µM; PC3M PTB-GFP, PNC prevalence imaging, 16 h; stronger effect = lower value;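 active means readout at or below -70, meaning at least 70% loss of cells showing the perinucleolar compartment, a nuclear body marking cancer cells; inconclusive means readout between -30 and a set limit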;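 further: plate controls were DMSO wells for no effect and camptothecin positive control wells for full effect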
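Compounds are pinned in duplicate onto adhered PC3M cells stably expressing GFP-tagged PTB and incubated 16 h at 37 C. Cells are then fixed, nuclei stained with Hoechst, and PNC-positive cells counted.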
HTT aggregate = inhibitors of mutant huntingtin aggregate formation in PC12 cells | PC12 HttQ103-GFP aggregates, Acumen cytometry, 40 h | Potency, µM (series often up to 46.1 µM), without a hit: at the highest dose activity change, negative = inhibition, most hits filed as inhibitors | 220,000 compounds, 1.1% hits | AID 1688; further: potency means the concentration at half of the fitted maximal effect; on the % scale 0 is the no-effect control and ±100 the full control effect; nearly all actives have a fitted effect of over 60% in size
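Aggregate formation scored by laser-scanning cytometer (488 excitation, 500–530 emission) in lysed PC12 cells expressing Q103-GFP after 100 nM tebufenozide induction; library tested in dose series, with ATPLite reagent added in the multiplex.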
An asterisk follows results filed as active; ? = inconclusive; . = no result given; ! = not confirmed by another sample; [ ] = remark or other dose. Unless noted, the call rests on the fitted dose curve; in most records, active means well fitted curve in the direction sought with a large enough effect; inconclusive means small, poorly fitted or top-dose-only effect, or another doubt; inactive means no such curve, though single readings can be large; an effect the other way counts as inactive or inconclusive.

SMILES | HPGD block | HTT cytoprotect | CBFb-RUNX1 inh | ALDH1A1 block | PNC assembly inh | HTT aggregate
CCn1c(CNC(=O)c2ccc(OC)cc2)nnc1SCC(=O)c1ccccc1 | -16% | 0%[10 µM] | 8% | 13µM* | 10 | ?
O=C(COc1ccc(/C=C\[N+](=O)[O-])cc1)N1CCOCC1 | . | -16%[10 µM] | -18% | 14µM* | . | ?
O=C(C[n+]1cc(-c2ccccc2)n2c1CCCCC2)c1ccc(Br)cc1 | . | 10%[10 µM] | -7% | -6% | . | 7%[9.22 µM]
O=C1c2cccc3cccc(c23)C(=O)N1c1cccnc1 | . | -75% | 4% | 3% | 25 | ?
N=C(c1cccc([N+](=O)[O-])c1)N1CCCCCC1 | . | 1%[10 µM] | 10% | 5% | . | -8%[9.22 µM]
COC(=O)[C@@]1(Cc2ccc(F)cc2)[C@H]2c3cc(C(=O)N(C)C)n(Cc4ccc(C)c(F)c4F)c3C[C@H]2CN1C(=O)c1ccccc1 | -14% | -31% | -9% | 2% | . | .
O=Cc1ccc(OC2C=CC(c3ccccc3)OC2CO)cc1 (configuration not stated) | . | -16%[10 µM] | -3%[13.1 µM] | ? | . | .
COC(=O)c1ccc(CSc2n[nH]c(=S)s2)o1 | ? | -2% | -4% | 3.5µM* | ? | -4%
Cc1cc(C)n(-c2ccc(Cl)c(C(=O)Nc3ccc(-c4nnc5n4CCCCC5)cc3)n2)n1 | 1.8µM* | -35% | 0% | 1% | 20 | -31%
COc1ccc(CCNC(=O)CSc2nc3[nH]ncc3c(=O)n2-c2ccc(Cl)cc2Cl)cc1OC | . | 10% | 1% | 6% | . | -4%
CC(C)c1cc(N2CCC(=O)NC2=O)cc(C(=O)O)c1O | ? | . | 4% | ? | -114* | -24%
CC1=CC(C)=Nc2ccc(C)cc2N1 | -10% | ? | 2% | -1% | ? | 0.89µM*!
COc1cccc(Cn2c(=O)c(-c3ccc(Cl)cc3)nc3cnc(N(C)C)nc32)c1 | -20% | -5% | . | ? | . | .
C=CCn1c(=O)/c(=C2/Sc3ccccc3N2CC)s/c1=C1/C(=O)NN=C1C | . | -5%[10 µM] | 2% | 20µM* | . | -8%[9.22 µM]
CN(C)c1nc(=NCc2ccco2)ss1 | . | -92%[10 µM] | -19% | 10µM* | . | 0.89µM*
Cc1ccn2cc(CCNC(=O)CC(C)(C)C)nc2c1 | ? | -12%[10 µM] | 5% | ? | -100* | -17%
CCOC(=O)C(=O)Nc1nnc(CCc2ccccc2)s1 | -8% | 9%[10 µM] | -4% | -3% | -100* | -26%
CC(C)(C)SCCNC(=O)/C=C/c1ccc([N+](=O)[O-])cc1 | -11% | . | -6% | ? | ? | 5%
O=C(NCCN1CCCC1)c1ccc(Cc2nc3ccccc3[nH]2)cc1 | -3% | . | . | 9% | . | .
Cc1ccc2nc(C)cc(C(=O)OCC(=O)c3ccc(Cl)c([N+](=O)[O-])c3)c2c1 | -19% | 1% | -14% | 20µM* | 5 | ?
CCOC(=O)c1c(NC(=O)Cn2cnc([N+](=O)[O-])n2)sc(C)c1C | . | -67% | -1% | 32µM* | . | -15%
COc1ccc(O[C@H]2C=C[C@@H](c3ccccc3)O[C@H]2CO/N=C(/C)CCC(=O)OC[C@@H]2O[C@H](C#Cc3ccccc3)C=C[C@@H]2Oc2ccc(C)cc2)cc1 | . | ? | 15%[13.1 µM] | -5%[13.5 µM] | . | .
CCc1n[nH]c(=S)n1/N=C/c1ccc(N(CC)CC)cc1 | . | -51% | -15% | 10µM* | . | 2%
CCOC(=O)c1ccc(COC(=O)CCc2nc3ccccc3[nH]c2=O)o1 | -17% | -7%[10 µM] | 3% | -14% | 11 | 2.8µM*
COc1ccc(-c2cc(C(=O)NN)[nH]n2)cc1 | -6% | 23%[10 µM] | -20% | 20µM* | 1 | 6%
SMILES | HPGD block | HTT cytoprotect | CBFb-RUNX1 inh | ALDH1A1 block | PNC assembly inh | HTT aggregate
CCSc1nc(-c2ccccc2)nc(C(Cl)Cl)n1 | 0% | 6%[1.9 µM] | -1% | 8% | -10 | 10µM*
CC(=O)Nc1sc2c(c1C(N)=O)CCCC2 | -6% | -16% | 2% | 4% | 13 | -3%
COC(=O)c1cccc(NC(=O)CSc2nnnn2C)c1 | -9% | -13% | 7% | 14µM* | 26 | 2%
Fc1ccc(NC(=S)Nc2ccc(Cl)cc2)cc1 | . | -4% | -9% | -7% | . | -12%
Cc1ccc(CNC(=O)COc2ccc(C(=O)c3ccc(F)cc3)cc2)cc1 | 40µM* | -72%[10 µM] | 0% | ? | -20 | ?
Oc1ccccc1C1CC(c2cccs2)=NC(c2cccc(Br)c2)N1 (configuration not stated) | . | -47% | 2% | ? | . | 11µM*
O=C(N/N=C/c1cc(Br)ccc1O)c1ccccc1Cl | -23% | . | -24% | -1% | ? | 4µM*
CCCN1C(=O)C(O)(CC(=O)c2ccc3c(c2)OCCO3)c2ccccc21 (configuration not stated) | -17% | 24%[10 µM] | -4% | 7.1µM* | ? | 5%
Cc1ccc(NC(=O)N2CCCN(Cc3ccc(F)cc3)C2)cc1C | -15% | -24% | 0% | -1% | ? | 5%
Cc1ccc(C(=O)CN2CCC(NC(=O)C3CCCCC3)CC2)cc1 | -10% | -22%[10 µM] | 1% | 14µM* | 39 | -15%
CCN=c1sc(C(=O)NCCc2ccccc2)cc(=O)n1CC | -12% | -38%[10 µM] | 3% | 6.3µM* | 22 | 33%
CC(Sc1ccsc1[N+](=O)[O-])C(=O)NCCc1ccc(Cl)cc1 (configuration not stated) | -11% | 3% | -10% | 3.2µM* | -6 | 2%
C=CCN1C(=O)C2(NNc3ccccc3O2)c2ccccc21 (configuration not stated) | -20% | -9% | -25% | 1.6µM* | -20 | 13%[9.22 µM]
CCOc1ccc2[nH]c(=O)c(CN(CCO)C(c3nnnn3C3CCCCC3)C(C)C)cc2c1 (configuration not stated) | -17% | -14% | 8% | 13µM* | -9 | 3%
Cn1nnnc1Sc1ccc([N+](=O)[O-])cc1Cl | . | -10%[10 µM] | 8% | -2% | . | 5%
Cc1cccc(N2C(=O)CC(Sc3nc(C)cc(C)n3)C2=O)c1 (configuration not stated) | -26% | 3% | 1% | ? | -15 | 3%[9.22 µM]
CCN(Cc1ccccc1)C(=O)CSc1nncn1C | . | -13% | 6% | 32µM* | . | -10%
O=C(CSCCO)Nc1ccccc1 | -21% | -3% | 0% | 6% | -11 | 8%
